Many of the other results were omitted from the sample, so hits are more common in it than they were.
mHTT CaM bind: inhibitors of human mutant huntingtin-calmodulin interaction; AlphaScreen His-mHTT/GST-CaM binding, luminescence; inhibition, % at 15 µM; 3.6% of 190,000 active; AID 1671202;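 note: 0% = both proteins with DMSO and 100% = one protein alone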
Pf apPOL inh: Pf-apPOL DNA polymerase inhibition | inhibition, % at 10 µM | 0.25% of 210,000 active | Recombinant Pf-apPOL, molecular beacon fluorescence, 1.5 h
Numbers without * were called inactive; . = no result given; + = active, no number; ! = a repeat was not active. Cut-off read from the data, not from the text of the source: active = inhibition above about 50%; inactive = the rest.

SMILES	mHTT CaM bind	Pf apPOL inh
CC1CCCCN1CC(O)COCC12CC3CC(CC(C3)C1)C2 (stereo unspecified)	0.1	-4.7
CCOc1ccc(NC(=O)c2cnccn2)cc1	0.2	-1.7
COc1ccc(NC(=O)CN2C(=O)CC(c3ccco3)Sc3ccccc32)c(OC)c1 (stereo unspecified)	92.1*	-2.6
N=C1S/C(=C\c2ccc(-c3ccc(Cl)c(C(=O)O)c3)o2)C(=O)N1c1nccs1	99.0*	6.7
COc1cccc(NC(=O)N2CC3CCCN3c3ccccc32)c1 (stereo unspecified)	73.1*	-3.2
O=C1NC(=Nc2ccccc2)S/C1=C/c1ccccc1Br	-1.0	-0.2
CCOC(CNC(=O)c1ccc2c(c1)nc(C)n2-c1cc(C)ccc1OC)OCC	17.0	-0.8
N#Cc1c(N2CCOCC2)nsc1-c1ccccc1Cl	.	-7.7
O=CN1CCN(Cc2cccc(Cl)c2)CC1	-1.5	-5.3
CC(C)(C)c1ccc(C2=NC(=O)C(CC(=O)O)S2)cc1 (stereo unspecified)	.	38.5
COc1cc(Cl)cc(/C=C2\C(=O)NN(c3ccc(C)c(C)c3)C2=O)c1O	14.0	-6.2
Cc1cc(-c2ccc3c(c2)CCN3C(=O)c2ccc(F)cc2)on1	-4.5	-3.1
Cc1ccc(CSc2nc3[nH]ncc3c(=O)n2-c2ccc(C)cc2)cc1	14.0	81.0*
O=C(Cc1csc(NC(=O)c2cnccn2)n1)Nc1nc(-c2cccnc2)cs1	99.5*	55.0*
C(=Nc1ccc(Nc2ccccc2)cc1)c1ccccc1	86.0*	-0.6
CCCn1cc2c3c(cccc31)CN(C(=O)c1ccccc1)CC2	70.1*	-2.6
CCc1ccccc1-n1c(SCC(=O)Nc2cc(C)[nH]n2)nc2[nH]ncc2c1=O	6.0	-3.3
CC(C)(C)NC(=O)N1CCC(CNC(=O)C(=O)Nc2ccccc2Cl)CC1	-7.9	-0.4
O=S1(=O)N=C(N/N=C/c2cc(Cl)ccc2O)c2ccccc21	+	.
COc1ccc(-n2nc3c(c2NC(=O)Cc2ccccc2)CS(=O)(=O)C3)cc1	2.0	-2.7
COc1ccc(C(CC(=O)N2CCCC2)c2c[nH]c3ccccc23)cc1 (stereo unspecified)	91.2*	-7.2
COc1cc(C)c(CN2CCc3c([nH]c4ccccc34)C2)cc1C	99.7*	-7.3
O=C(O)c1ccc(-c2ccc([N+](=O)[O-])cc2Cl)o1	16.6	-1.3
CC(C)CC(=O)N1CCC(n2c(=O)oc3ccc(Cl)cc32)CC1	-2.2	0.1
Cc1c(C)n(CC(O)CNc2ccc(I)cc2)c2ccccc12 (stereo unspecified)	99.0*	4.7
SMILES	mHTT CaM bind	Pf apPOL inh
COc1cccc(C2=NC(C)(C)NC(c3cc(Cl)ccc3O)C2)c1 (stereo unspecified)	100.0*	-3.5
O=C(O)C#Cc1ccc([N+](=O)[O-])cc1	-3.5	-11.9
Cn1cc2c3c(cccc31)CN(C(=O)c1cc(F)cc(F)c1)CC2	29.6	-1.0
OCCNc1nc(N2CCCCC2)nc(N2CCCCC2)n1	-13.0	.
C=CCSc1nnc(-c2ccccc2N)c(=O)[nH]1	99.1*!	-6.5
Cc1nc2c(C(=O)NCc3ccco3)cnn2c(C)c1Cc1cccc(Cl)c1	31.0	-4.8
CC(C(=O)Nc1nc2ccccc2s1)N1C(=O)c2ccccc2C1=O (stereo unspecified)	9.3	6.5
COc1ccc(-c2csc(/C(C#N)=C/c3ccc(O)c(O)c3)n2)cc1OC	81.1*	10.6
CC(CCC(=O)NN=Cc1c[nH]c2ccccc12)C1CCC2C3C(O)CC4CC(O)CCC4(C)C3CCC12C (stereo unspecified)	100.1*	-3.1
O=C(Nc1ccc(N2CCOCC2)cc1)c1cn2c(n1)COCC2	5.8	1.3
CC1=Nc2ccccc2C1=Cc1c(O)n(-c2cccc(Br)c2)c(=O)[nH]c1=O	96.0*	-1.9
CC(=O)NCCc1csc(C2CCN(C(=O)c3cccs3)CC2)n1	5.4	-0.5
Cc1c(C(=O)NCc2ccc(F)cc2)oc2ccc(S(=O)(=O)N3CCCCCC3)cc12	-2.0	51.6*
Cc1ccc(C(=O)Nc2c3c(nn2-c2ccccc2C)CSC3)cc1C	62.0*	-4.4
O=C(NC1CC1)C1CCN(c2ncccc2-c2nc(-c3cccc(F)c3)no2)CC1	0.7	-1.9
COc1ccc(-c2nc3n(n2)C(=O)CC(c2cccs2)S3)cc1 (stereo unspecified)	6.0	5.4
Cc1ccc(/C=C2\C(=O)Nc3ccc(Br)cc32)s1	34.0	-1.9
COc1cccc(C2CC(c3ccccc3O)=NC3(CCN(C(C)C)CC3)N2)c1O (stereo unspecified)	27.1	-5.9
COc1c(C(=O)ON=Cc2ccc(Cl)cc2Cl)csc1Cl	.	-2.6
Cn1c(C(=O)NCCN2CCCCC2)cc2c1CCN(Cc1cccc(F)c1)C2	48.8	4.0
COc1ccc(C(NC(=O)c2cccc(OC)c2)c2cc(Cl)c3cccnc3c2O)cc1 (stereo unspecified)	28.0	-0.8
CCOc1cccc(C(Nc2ccccn2)c2ccc3ccc(C)nc3c2O)c1 (stereo unspecified)	59.0*	-1.4
Cc1ccc(C2C3CN(C)CC=C3C(C#N)=C(N)C2(C#N)C#N)c(C)c1 (stereo unspecified)	16.0	1.4
CC(=O)Nc1ccc(-c2noc(C3CCN(C(=O)c4ccc(C(C)C)cc4)CC3)n2)cc1	17.8	-2.4
CCOC(CCn1c(SCC(=O)N(CC)CC)nc2ccccc2c1=O)OCC	2.0	-6.4
SMILES	mHTT CaM bind	Pf apPOL inh
Cc1ccc(NC(=O)CSc2nc3n(n2)C(=O)C(=O)N3)cc1	3.0	93.6*
COc1ccccc1NCC(O)Cn1ccc2ccccc21 (stereo unspecified)	46.4	-2.9
CCNC(=O)C1CC(c2ccccc2)CN(C(=O)c2ccccc2)C1 (stereo unspecified)	-4.4	1.5
CCc1ccccc1NC(=O)c1cc2n(n1)C(C(F)(F)F)CC(c1ccco1)N2 (stereo unspecified)	4.0	-6.1
O=C(NC(Nc1ccc(Cl)cc1)C(Cl)(Cl)Cl)c1cccc([N+](=O)[O-])c1 (stereo unspecified)	99.0*	-2.4
N#Cc1ccc(/C=C2\N=C(c3ccc(F)cc3)OC2=O)cc1	5.0	-27.0
O=C1Nc2c(Br)cc(Br)cc2/C1=C/c1ccco1	12.0	-6.0
O=C(CN(C1CCCCC1)S(=O)(=O)c1ccc(Br)cc1)NC1CC1	0.9	-6.9
CC(C(=O)Nc1nc2c(s1)CCCC2)n1nc(-c2ccc(F)cc2)ccc1=O (stereo unspecified)	87.5*	-1.4
O=c1oc2ccccc2cc1C1=Nc2ccccc2SC(c2c3ccccc3cc3ccccc23)C1 (stereo unspecified)	-29.4	.
COc1cc(OC)c2c(-c3ccccc3)cc(=O)oc2c1C(CC(=O)N1CCOCC1)c1ccc(N(C)C)cc1 (stereo unspecified)	66.2*	-4.4
O=C(O)c1cccc(C(=O)c2ccc3c(c2)C(=O)N(c2cccnc2)C3=O)c1	3.0	5.0
CC(C)(C)Oc1ccc(C(=O)N(Cc2ccc(F)cc2)C2CCOC(C)(C)C2)cc1 (stereo unspecified)	56.0*	0.8
O=C(c1ccc(F)cc1)N1CCC(c2ccn3ncc(C(=O)N4CCCC4)c3c2)CC1	12.3	-0.3
CCc1ccc(-c2[nH]ncc2CN2CCCC2c2cc(C(C)C)on2)cc1 (stereo unspecified)	29.2	-3.0
O=C(Nc1ccccc1F)c1cnc(-c2ccccc2)nc1-c1ccncc1	-12.2	-1.6
O=C(NC1CC1)C1CCc2nc(N3CCCCC3)ncc2C1 (stereo unspecified)	-7.0	-6.9
OC(CN1CCN(c2ccccc2)CC1)Cn1c2ccccc2c2ccccc21 (stereo unspecified)	12.0	-5.2
CCCc1cc(C2CCCN2Cc2ccc(OCC)cc2)no1 (stereo unspecified)	-24.2	-5.8
Cn1c(=O)c(NCCc2ccc(Cl)cc2)nc2ccncc21	-2.0	-5.4
CC1CN(CC(O)COc2ccc(C34CC5CC(CC(C5)C3)C4)cc2)CC(C)O1 (stereo unspecified)	17.6	0.2

Screening data (PubChem BioAssay)
